Measured values taken from PubChem BioAssay AID2314 (National Center for Advancing Translational Sciences (NCATS), 2010).
About 37,000 (12%) of roughly 300,000 compounds were called active. The full list was thinned out, with actives kept by preference. A number with no mark means an inactive call. Cut-off read from the data, not from the text of the source: active = max response mostly above about 13% (no sharp cut-off); inactive = mostly below about 14%.

Assay: Cycloheximide Counterscreen for Small Molecule Inhibitors of Shiga Toxin; note: read at 38.3 µM for the half of the compounds with a filed dose; 0% is about no effect
Settings: cell reporter, cycloheximide protein synthesis inhibition counterscreen; hits give high values

Compared with Fc1ccc2c(c1)C(c1cccnc1)=NNC(c1cccs1)=N2, O=C(c1ccc(F)cc1)c1c[nH]c(C(=O)NCc2cccnc2)c1 is lower in max response: 14.7% for the first, 0.811% for the second.

Going from CC(=O)Nc1ccc(Nc2c([N+](=O)[O-])cc(S(C)(=O)=O)cc2[N+](=O)[O-])cc1 to CN(C)CCNc1ccc(-c2n[nH]c(=O)c3ccccc23)cc1[N+](=O)[O-], the max response rises from -3.33% to -2.5%.

First: CCN(CC)S(=O)(=O)c1ccc(N2CCOCC2)c(NC(=O)C2CSC3(C)CCC(=O)N23)c1 (stereo not given)
Second: O=C(NCCN1CCOCC1)c1ccc2c(c1)N(Cc1ccc(Cl)cc1)CCS2
The max response of the first is higher: 10.5% for the first, -1.99% for the second.

First: CC(=O)N1c2ccccc2N(Cc2ccc([N+](=O)[O-])cc2)C(=O)C1(C)C
Second: CC(C(=O)N1CCN(c2ccccc2F)CC1)c1ccc([N+](=O)[O-])cc1 (stereo not given)
The max response of the first is higher: 10.6% for the first, -0.676% for the second.

Going from O=C(COc1ncnc2c(Cl)cc(Cl)cc12)N1CCN(S(=O)(=O)c2ccccc2)CC1 to CN1CCN(S(=O)(=O)c2cccc(C(=O)O)c2)CC1, the max response falls from 4.8% to -8.28%.

Going from CN(C)c1cccc(C(=O)N2CCC(n3nccc3NC(=O)C3CCOC3)CC2)c1 (stereo not given) to CCOCCCN(C)C1CCN(C(=O)c2oc3ccccc3c2NC(=O)COc2cccc(C)c2)CC1, the max response falls from 5.41% to -3.98%.

First: O=C(CNC(=O)OCc1ccccc1)Oc1cc2oc(=O)cc(-c3ccccc3)c2cc1Cl
Second: O=C(NCCOc1ccccc1Cl)C(=O)Nc1ccccc1
The max response of the first is higher: 7.2% for the first, -6.33% for the second.

First: COc1cccc(N(CC(=O)NCc2ccccc2)C(=O)CCC(=O)Nc2nccs2)c1
Second: O=C(CCc1ccc(S(=O)(=O)NC2CCCCC2)cc1)NCc1ccccc1
The max response of the first is lower: -5.29% for the first, -1.16% for the second.

Compared with O=C(c1ccc(S(=O)(=O)N2CCCC2)cc1)N1CCN(c2ccccc2F)CC1, O=C(c1ccccc1)N1CCN(C(=O)N2CCCCC2)CC1 is lower in max response: -1.05% for the first, -3.32% for the second.

Going from Cc1ccc(S(=O)(=O)N(C)c2nc3ccccc3n3c(C(C)C)nnc23)cc1 to Cc1ccc(S(=O)(=O)c2ccc(Oc3ccccc3)cc2)cc1, the max response falls from 1.55% to -0.97%.

First: CCc1nn(CCCC(=O)NC(C)c2ccccc2)c(=O)c2cc3occc3n12 (stereo not given)
Second: COc1ccc(NC(=O)Cn2ncn3c(cc4ccccc43)c2=O)c(OC)c1OC
The max response of the first is lower: 10.1% for the first, 12.5% for the second.

Compared with C#CCOCCOCCOCCNc1nc(N2CCN(C(=O)[C@H](CCC(=O)O)n3cc(C(N)CO)nn3)CC2)nc(N2CCN(C(=O)[C@H](CCCCN)n3cc(C(N)[C@H](C)CC)nn3)CC2)n1 (stereo not given in full), CCOC(=O)N1CCN(S(=O)(=O)N2CCCC(C(=O)NCCCN3CCC(C)CC3)C2)CC1 (stereo not given) is higher in max response: -1.6% for the first, 1.6% for the second.

First: COc1ccc(C(=O)CSc2nnc(-c3ccco3)o2)cc1
Second: COc1ccc(OCC(=O)Nc2nnc(-c3ccco3)s2)cc1
The max response of the first is higher: 11.4% for the first, -4.11% for the second.

First: O=c1c(Cl)c(NCc2ccc(F)cc2Cl)cnn1C12CC3CC(CC(C3)C1)C2
Second: O=C(Cc1ccc(F)cc1)NC1CCCC1
The max response of the first is lower: -2.73% for the first, 5.3% for the second.

Going from COc1cccc(C2CC(c3cccs3)=NN2C(=O)CSC2=NCCS2)c1OC (stereo not given) to COc1ccc(N(C)S(=O)(=O)c2ccc3c(c2)CC(C)N3C(=O)C2CC2)c(OC)c1 (stereo not given), the max response rises from -1.93% to 3.16%.

Compared with COc1ccc(N(C)C(=O)CCS(=O)(=O)c2cccc3nsnc23)cc1, COc1ccc(N(Cc2cc3ccc(C)cc3[nH]c2=O)S(=O)(=O)c2ccccc2)cc1 is lower in max response: 3.71% for the first, 0.769% for the second.

Going from O=C(Nc1ccccc1)Nc1nnc(COc2ccccc2F)s1 to CCc1ccccc1NC(=O)/C(=C/c1ccccc1)c1ccccc1, the max response rises from 0.805% to 8.5%.

Compared with COc1ccc(CN2CCc3nc(Nc4ccccc4)ncc3C2)c(OC)c1OC, CCOc1ccc(N2C(=O)CC(N(CCc3ccc(OC)c(OC)c3)C(=S)Nc3ccccc3)C2=O)cc1 (stereo not given) is lower in max response: 12.2% for the first, 8.04% for the second.

First: CCN(CC)C(=O)CC1(c2ccccc2OC)CCOC(C(C)C)C1 (stereo not given)
Second: COc1cc(C(=O)NC2CCN(Cc3ccccc3)CC2)cc(Cl)c1OC(C)C
The max response of the first is higher: -2.61% for the first, -3.58% for the second.

Compared with O=C(NC(=S)Nc1cc(C(F)(F)F)ccc1N1CCOCC1)c1ccc(-c2cccc(Cl)c2)o1, O=C(Nc1ccccc1N1CCN(C(=O)c2ccccc2)CC1)c1ccco1 is lower in max response: 12.2% for the first, -3.96% for the second.

Compared with O=C(O)c1ccccc1NC(=O)c1ccccc1-c1ccccc1C(=O)O, CC(=O)Nc1ccc(C(=O)C(Cc2ccccc2)N(C)C)cc1 (stereo not given) is higher in max response: 1.58% for the first, 9.54% for the second.

Compared with O=C(O)c1ccc2c(=O)n3c(nc2c1)/C(=C/c1ccc(Cl)c([N+](=O)[O-])c1)CC3, COC(=O)c1ccc(/C=C2/C(=O)Oc3ccccc32)cc1 is lower in max response: -1.06% for the first, -4.87% for the second.

First: COc1ccc(N=Nc2c(-c3ccc(OC)cc3)[nH]oc2=O)cc1
Second: COc1cc(SC#N)ccc1N=Cc1c(C)[nH]n(-c2ccc(C)cc2)c1=O
The max response of the first is lower: -1.85% for the first, -1.77% for the second.

Compared with COc1cc(NC(=O)CCS(=O)(=O)c2ccc3c(c2)oc(=O)n3C)cc(OC)c1, CC(=O)N1CCc2c(sc(NC(=O)CCS(=O)(=O)c3ccccc3)c2C#N)C1 is higher in max response: -9.36% for the first, 6.75% for the second.

First: CN(c1ccc2nc3ccccc3c(=O)n2n1)C1CCCCC1
Second: CCC(Cc1ccccc1)NC(=O)C1CCCCC1 (stereo not given)
The max response of the first is lower: -12.8% for the first, 5.22% for the second.

First: NC(=NC(=O)c1ccccc1)N1CCOCC1
Second: O=C(NC(=O)N1CCOCC1)c1ccccc1
The max response of the first is lower: -1.9% for the first, 4.39% for the second.

Going from CCOC(=O)C1CCN(c2ncnc3c2c(-c2ccccc2)cn3-c2ccc(C)cc2)CC1 to CCOC(=O)N1CCN(C(=O)c2ccc3c(c2)N(Cc2ccc(C)cc2)CCS3)CC1, the max response falls from 1.88% to -0.464%.

Going from COc1ccc(/C=C2/S/C(=N/N=C3\CC4CCC3(C)C4(C)C)NC2=O)cc1 (stereo not given) to COC(=O)c1c(NC(=O)COc2ccc(Cl)cc2Cl)sc2c1CC(C)(C)NC2(C)C, the max response falls from 8.52% to 0.749%.

Compared with CN1CCN(CC(=O)Nc2sc3c(c2C#N)CCC(C(C)(C)C)C3)CC1 (stereo not given), CCN1CCN(C2CCCCC2NS(=O)(=O)c2ccc(Cl)cc2)CC1 (stereo not given) is higher in max response: -3.82% for the first, -3.25% for the second.

Compared with CCOc1ccccc1CNS(=O)(=O)c1cc(-c2cc(C)no2)ccc1C, Cc1ccc(CC2CC(=O)N(c3cc(C)ccc3C)C2=O)cc1 (stereo not given) is lower in max response: 5.17% for the first, -1.67% for the second.

Compared with CCCCN(C)CCCNC(=O)c1cc(-c2cccs2)nc2ccccc12, O=C(CCN1C(=O)[C@H]2CC=CC[C@H]2C1=O)NCc1nc(-c2ccccc2)no1 is higher in max response: -4.95% for the first, 6.47% for the second.

Going from O=C(Cn1nc(C(F)(F)F)c2c1CCC2)NCc1ccc(F)cc1 to COC(=O)c1ccc(CSc2nncn2N)cc1, the max response rises from 0.318% to 2.72%.

First: O=C(CC1CCCCC1)NCc1ccco1
Second: CC(=O)Nc1ccc(S(=O)(=O)N2CCN(C3CCCCCCC3)CC2)cc1
The max response of the first is higher: -1.2% for the first, -5.2% for the second.

Going from CC(=O)Nc1ccc(N2C(=O)C3C4C=CC(CC4)C3C2=O)cc1 (stereo not given) to O=C(Nc1ccc(Cl)cc1)C1c2cccc[n+]2CC(=O)N1Cc1ccc2c(c1)OCO2 (stereo not given), the max response rises from 3.43% to 17.1%.

Compared with CCN1CCCC1CNC(=O)c1cc2cc(OC)c(OC)cc2[nH]1 (stereo not given), CC(C)=CCN1CCN(CCCc2ccccc2)CC1CCO (stereo not given) is higher in max response: -3.29% for the first, -0.846% for the second.

Going from O=c1c2sccc2nc(SCc2cc(=O)n3ccccc3n2)n1-c1ccc(Br)cc1 to CC1=C/C(=N\S(=O)(=O)c2ccccc2)C(C(C)C)=CC1=O, the max response rises from -4.5% to -2.83%.

Compared with CC(C)CNC(=O)C(=O)NCc1ccccc1, CC(C)CC(CC(C)C)=NNC(=O)c1ccc(CSc2nncn2C)cc1 is higher in max response: -1.62% for the first, -1.48% for the second.

Going from Cc1nnc(C)c2c(C)n(N)c(C)c12 to CCOC(=O)c1ccc(NC(=O)c2nc[nH]c2C(=O)N[C@@H](CCCCNC(=O)OC(C)(C)C)C(=O)OC(C)(C)C)cc1, the max response falls from -2.66% to -6.86%.

Compound C[C@@H](O)[C@@H]1NC(=O)[C@H](CCCCN)NC(=O)[C@H](Cc2c[nH]c3ccccc23)NC(=O)[C@H](Cc2ccccc2)NC(=O)[C@H](Cc2ccccc2)NC(=O)[C@H](CC(N)=O)NC(=O)[C@H](CCCCN)NC(=O)[C@@H](NC(=O)[C@@H]2CCCN2)CSSC[C@@H](C(=O)N[C@@H](CCCCN)C(=O)O)NC(=O)[C@H](CO)NC(=O)[C@H](CO)NC(=O)[C@H](Cc2ccccc2)NC1=O has a max response of -1.5%.

For CCCCOc1ccc(-c2nnc(-c3ccco3)o2)cc1, the max response was 28.1% (active).
For O=C(NCCOc1ccccc1F)Nc1ccc(Br)cc1, the max response was 41.8% (active).
For O=C(NC(=S)Nc1ccccc1C(=O)O)c1ccc(-c2ccc(Br)cc2)o1, the max response was 45.5% (active).
For O=C(O)c1cccc(N=NN2CCCCCC2)c1, the max response was 69.7% (active).
For O=C(O)c1ccc(N=NN2CCOCC2)cc1, the max response was 39% (active).
In the case of O=C(NCCc1ccccc1)c1ccc2c(c1)N(Cc1ccccc1)CCS2, the max response was 38.6% (active).
With CCC1CCc2c(sc(NC(C)=O)c2C#N)C1 (stereo not given) the max response was 14.2% (active).
With O=C(CC1CCCCC1)NCc1ccc(F)cc1 the max response was 24.8% (active).
For CC(=O)Nc1ccc(NC(=O)CC2CCCC2)cc1, the max response was 20.7% (active).
With O=C(CC1CCCCC1)NCc1ccccc1 the max response was 17.3% (active).
For CC1=C/C(=N\OS(=O)(=O)c2ccccc2)C=CC1=O, the max response was 35% (active).
In the case of CC(C)CNC(=O)C(=O)Nc1ccc(N(C)C)cc1, the max response was 38.6% (active).
With COC(=O)c1ccc(CSc2nncn2C)cc1 the max response was 62.2% (active).
